Assay outcomes deposited in PubChem by Broad Institute.
C diff growth – C. difficile growth inhibitors, primary screen, HTS; Clostridium difficile clinical isolate growth, OD600, 24 h; hits give low values; growth activity, negative = inhibition, % at 16 µg/mL (by protocol); 86,000 tested, 0.25% active; AID 1259249, 2017;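 active = mean growth activity at or below -80% and every replicate also at or below -80%; inconclusive = mean at or below -80% but some replicate above -80%; inactive = mean growth activity above -80%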;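 note: 0% = DMSO wells and -100% = levofloxacin 16 µg/mL wells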
T cruzi growth – T. cruzi intracellular proliferation inhibitors, primary screen, cell-based, beta-gal Tulahuen parasites, NIH3T3 host, luminescence; T. cruzi beta-gal in NIH3T3, GalScreen luminescence, 90 h; inhibition, % at 8.34 µM; 77,000 tested, 5.9% active; AID 624255, 2012;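 active = mean inhibition above about 93%, with at least 55% of replicates each passing it, limit read from the data, passing the limit was not always enough; inconclusive = only one of those two conditions holds; inactive = neither condition holds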
Pf Dd2 growth – P. falciparum Dd2 growth inhibitors, primary screen, SYBR Green fluorescence, single dose replicates. 94,000 tested, 2.3% active. activity change, % at 10 µM. 72 h; hits give low values; in the data active = activity change below about -80%; inconclusive = no clear call, values can overlap the other calls
Starred values were filed as active, the others as inactive; ? = inconclusive; / = no result shown; ! = not active in a repeat. An excerpt weighted towards active compounds, which were near 6.8% of everything screened.

SMILES	C diff growth	T cruzi growth	Pf Dd2 growth
CC(C)C#Cc1ccc2c(c1)O[C@@H](CN(C)C(=O)c1ccncc1)[C@H](C)CN([C@@H](C)CO)S2(=O)=O	4	67	-13
COc1ccc(S(=O)(=O)Nc2ccc3c(c2)CC(=O)N([C@@H](C)CO)C[C@H](C)[C@@H](CN(C)S(=O)(=O)c2ccccc2)O3)cc1	11	9	-9
CCCN(C)C[C@H]1OCCCC[C@@H](C)Oc2ccc(NS(=O)(=O)c3ccc(C)cc3)cc2C(=O)N([C@@H](C)CO)C[C@H]1C	6	55	-86*
O=C(C[C@@H]1CC[C@@H]2[C@H](COC[C@@H](O)CN2C(=O)c2ccccc2F)O1)NCc1ccc(-c2ccccc2)cc1	3	/	-86*
CN1CCCCN2[C@@H](CO)[C@@H](c3ccc(/C=C/c4ccccc4)cc3)[C@@H]2C1	2	82	-6
COc1ccc(NC(=O)N(C)C[C@H]2Oc3cc(C#CCC(C)C)ccc3S(=O)(=O)N([C@H](C)CO)C[C@H]2C)cc1	0	6	-88*
C[C@H](CO)N1C[C@H](C)[C@@H](CN(C)Cc2cccc(C(F)(F)F)c2)OCc2ccccc2-c2c(n(C)c3ccccc23)C1=O	22	/	?
C[C@@H]1CN([C@H](C)CO)S(=O)(=O)c2ccc(-c3ccncc3)cc2O[C@@H]1CN(C)Cc1ccccc1	1	88	-31
Cc1noc(C)c1NC(=O)Nc1ccc2c(c1)C(=O)N([C@H](C)CO)C[C@H](C)[C@H](CN(C)C)OCCCC[C@H](C)O2	0	16	13
C[C@@H]1CCCCO[C@H](CN(C)Cc2ccc3c(c2)OCO3)[C@H](C)CN([C@H](C)CO)C(=O)c2cc(NS(=O)(=O)c3ccc(Cl)cc3)ccc2O1	/	81	-83*!
C[C@H]1CN([C@@H](C)CO)C(=O)CCCn2cc(nn2)CO[C@@H]1CN(C)C(=O)Nc1ccc(N2CCCCC2)cc1	0	-18	-89*!
COc1cccc(-c2cccc(-c3nc(C(=O)NCc4ccc(Oc5ccccc5)cc4)cc4c3[C@@H](CCO)N(S(=O)C(C)(C)C)C4)c2)c1 (stereo not given in full)	-5	/	-84*
CN(C)CC(=O)N1CC[C@H]2[C@@H]1c1cc(-c3ccccc3F)ccc1N(C)[C@H]2CO	-1	23	22
CN(C)CC(=O)N1CC[C@@H]2[C@H](CO)Nc3ccc(-c4ccc(C(=O)N(C)C)cc4)cc3[C@@H]21	-4	60	7
C[C@@H]1CCCCO[C@H](CN(C)CC2CC2)[C@H](C)CN([C@H](C)CO)C(=O)c2cc(NC(=O)Nc3ccc(C(F)(F)F)cc3)ccc2O1	6	91	-82*
CCCNC(=O)N1CCC2(CC1)CN(Cc1ccc(F)cc1)[C@@H](CO)c1[nH]c3cc(OC)ccc3c12	3	/	-88*
C[C@@H]1CN([C@@H](C)CO)C(=O)c2cc(NC(=O)Nc3ccc4c(c3)OCO4)ccc2O[C@@H](C)CCCCO[C@H]1CN(C)C(=O)Nc1ccccc1	-1	27	-14
C[C@@H]1CCCCO[C@@H](CN(C)C(=O)CCCN(C)C)[C@@H](C)CN([C@@H](C)CO)C(=O)c2cc(NC(=O)c3ccccc3)ccc2O1	0	47	-21
COc1ccc2c3c([nH]c2c1)[C@@H](CO)N(C(=O)c1cccnc1)CC31CCN(C(=O)c2cccnc2)CC1	1	/	23
C[C@@H]1CN([C@@H](C)CO)C(=O)c2ccccc2-c2ccccc2CO[C@@H]1CN(C)Cc1cccc(C(F)(F)F)c1	18	/	-82*
O=C(C[C@@H]1CC[C@H]2[C@@H](COC[C@H](O)CN2C(=O)Nc2cc(Cl)cc(Cl)c2)O1)N1CCCCC1	/	52	8
C[C@H](NC(=O)C[C@@H]1C[C@H]2c3cc(NC(=O)C4CCC4)ccc3O[C@H]2[C@@H](CO)O1)c1ccccc1	-2	-25	4
C[C@@H]1CCCCO[C@@H](CN(C)C(=O)Nc2ccc(C(F)(F)F)cc2)[C@@H](C)CN([C@H](C)CO)C(=O)c2cc(NS(C)(=O)=O)ccc2O1	5	19	10
C[C@H](CO)N1C[C@H](C)[C@H](CN(C)Cc2ccncc2)OCCCC[C@H](C)Oc2ccc(NS(C)(=O)=O)cc2C1=O	-2	3	-3
C[C@H](CO)N1C[C@H](C)[C@@H](CN(C)S(=O)(=O)c2cccs2)OCCCC[C@H](C)Oc2ccc(NC(=O)Nc3ccc(F)cc3)cc2C1=O	3	79	-63
SMILES	C diff growth	T cruzi growth	Pf Dd2 growth
C[C@@H]1CN([C@H](C)CO)S(=O)(=O)c2ccc(C#Cc3ccccc3F)cc2O[C@H]1CN(C)C(=O)Cc1ccncc1	13	/	-51
CC=Cc1ccc2n(c1=O)C[C@H]1[C@H](CO)[C@@H](C(=O)N(C)C)[C@@H]2N1CC1CCCC1 (mixture of isomers)	-4	/	0
CCCNC(=O)N1C[C@H]2[C@@H](c3ccccc31)[C@H](CO)N2Cc1ccccc1F	9	34	-9
CO[C@H]1CN(C)C(=O)c2cc(NC(=O)c3ccc(F)cc3)ccc2OC[C@@H](C)N(Cc2cocn2)C[C@@H]1C	/	-6	-5
COc1ccc(S(=O)(=O)N2CCC3(CC2)CN(Cc2ccncc2)[C@H](CO)c2[nH]c4cc(OC)ccc4c23)cc1	-8	/	-88*
C[C@H](CO)N1C[C@H](C)[C@H](CN(C)CC2CCCCC2)Oc2c(NC(=O)Nc3ccccc3)cccc2C1=O	7	35	-43
C[C@@H]1CN([C@H](C)CO)C(=O)c2cc(NC(=O)Nc3ccccc3)ccc2O[C@@H](C)CCCCO[C@H]1CN(C)S(=O)(=O)c1ccc(Cl)cc1	/	-6	-81*
O=C(Nc1cc(F)ccc1F)N1CCCCN2[C@H](C1)[C@@H](c1ccc(-c3cccnc3)cc1)[C@@H]2CO	-2	70	-1
O=C(NCC[C@@H]1CC[C@@H](NC(=O)C2CCCCC2)[C@@H](CO)O1)c1cnccn1	1	/	-5
C[C@H]1CCCCO[C@H](CN(C)CC2CC2)[C@@H](C)CN([C@@H](C)CO)C(=O)c2cc(NC(=O)Nc3ccc(C(F)(F)F)cc3)ccc2O1	0	50	-85*
C[C@@H]1CCCCO[C@H](CN(C)S(=O)(=O)c2ccc(F)cc2)[C@H](C)CN([C@@H](C)CO)C(=O)c2cc(NC(=O)Nc3ccc(C(F)(F)F)cc3)ccc2O1	/	91	-86*
C[C@@H]1CCCCO[C@@H](CN(C)C(=O)Nc2ccc3c(c2)OCO3)[C@H](C)CN([C@@H](C)CO)C(=O)c2cc(NS(=O)(=O)c3cccs3)ccc2O1	10	35	-16
CN(C)CC#Cc1cccc(-c2nc(C(=O)N3CCN(Cc4ccccc4)CC3)cc3c2[C@@H](CCO)N(S(=O)C(C)(C)C)C3)c1 (stereo not given in full)	5	/	-3
C[C@@H]1CN([C@H](C)CO)C(=O)Cc2cc(NC(=O)Nc3ccc(F)cc3)ccc2O[C@@H]1CN(C)Cc1ccc(C(=O)Nc2ccccc2N)cc1	19	/	-76
